Values without a mark were called inactive. Inconclusive results are not listed. Activity calls are given as the source filed them. Unless noted, calls follow the shape of the dose curve; as a rule, active = well fitted curve in the direction sought with a large enough effect in the repeat runs; inconclusive = weak or mixed curves; inactive = flat fitted curve, though single readings scatter.

A short description of experiment [1]: qHTS assay to test for compound auto fluorescence at 535 nm (green) in HEK293 cells (AID 720680). (qHTS replaces the single test concentration by a dilution series.)
Experiment [2] can be described thus: qHTS assay to test for compound auto fluorescence at 460 nm (blue) in HEK293 cell free culture (AID 720681). In short, it runs like this: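 Blue fluorescence (Ex 405/Em 460 nm, triamterene-equivalent) was read immediately after pin transfer of compound or DMSO into medium (DMEM, 10% FBS) without cells.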
The nature of experiment [3]: qHTS assay to test for compound auto fluorescence at 535 nm (green) in HEK293 cell free culture (AID 720682). An outline of the steps:
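Each library compound, or DMSO control, is added by pintool to medium alone, comprising DMEM and 10% FBS. Emission at 535 nm following 485 nm excitation is quantified against fluorescein.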

The nature of experiment [4]: qHTS assay to test for compound auto fluorescence at 590 nm (red) in HEK293 cell free culture (AID 720683). An outline of the steps: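 Red-channel autofluorescence of compounds in culture medium (DMEM, 10% FBS), no cells, measured at 540/590 nm. Rose Bengal sodium is the reference fluorophore for equivalence.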
Experiment [5] can be described thus: qHTS assay to test for compound auto fluorescence at 590 nm (red) in HepG2 cell free culture (AID 720684). In short, it runs like this:
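Steps: dispense MEM/10% FBS medium, no cells; pin compound or DMSO vehicle; read red channel, Ex/Em 540/590 nm. Output given as Rose Bengal sodium equivalents.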

A short description of experiment [6]: qHTS assay to test for compound auto fluorescence at 460 nm (blue) in HepG2 cell free culture (AID 720685). In short, it runs like this: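 Compound (23 nL) or DMSO pinned into cell-free MEM with 10% FBS; blue fluorescence read at 405/460 nm excitation/emission, expressed as auto-fluorescence equivalency to triamterene.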
The nature of experiment [7]: qHTS assay to test for compound auto fluorescence at 535 nm (green) in HepG2 cell free culture (AID 720686).
The nature of experiment [8]: qHTS assay to test for compound auto fluorescence at 460 nm (blue) in HepG2 cells (AID 720687). An outline of the steps: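 Blue-channel autofluorescence (Ex/Em 405/460 nm, triamterene-equivalent) was measured after 1 hr compound exposure at 37 C, 5% CO2. Cells were HepG2, plated overnight at 37 C in MEM plus 10% FBS.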
For experiment [9], the target named is Glucocorticoid receptor (Homo sapiens) (UniProt P04150). The experiment in a line: qHTS assay to identify small molecule agonists of the glucocorticoid receptor (GR) signaling pathway (AID 720691; active = well fitted activation curve with a large enough effect in the signal ratio in the repeat runs, not every such curve was filed as active; the % refers to the signal ratio; also: potency is read from the fitted curve at half-maximal effect). Particulars: GR-bla HeLa, beta-lactamase reporter ratio, 18 h; activation: at 62.4 µM (top of the series). An outline of the steps:
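Fluorescence intensity from LiveBLAzer B/G FRET substrate (2 h, room temperature) reports beta-lactamase expression driven by the glucocorticoid response element in GR-bla HeLa cells after 18 h compound exposure at 37 C.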

The target is the same in experiment [10]. In words: qHTS assay to identify small molecule antagonists of the glucocorticoid receptor (GR) signaling pathway (AID 720692; active = well fitted inhibition curve with a large enough effect in the signal ratio in the repeat runs, not every such curve was filed as active; the % refers to the signal ratio; also: potency is read from the fitted curve at half-maximal effect). An outline of the steps:
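HeLa GR-bla cells; cmpd + dex 5 nM final, 18 h 37 C; LiveBLAzer B/G FRET substrate 2 h RT; fluorescence intensity read. Antagonist mode, qHTS.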

Glucocorticoid receptor (Homo sapiens), sequence (P04150 whole entry, looked up): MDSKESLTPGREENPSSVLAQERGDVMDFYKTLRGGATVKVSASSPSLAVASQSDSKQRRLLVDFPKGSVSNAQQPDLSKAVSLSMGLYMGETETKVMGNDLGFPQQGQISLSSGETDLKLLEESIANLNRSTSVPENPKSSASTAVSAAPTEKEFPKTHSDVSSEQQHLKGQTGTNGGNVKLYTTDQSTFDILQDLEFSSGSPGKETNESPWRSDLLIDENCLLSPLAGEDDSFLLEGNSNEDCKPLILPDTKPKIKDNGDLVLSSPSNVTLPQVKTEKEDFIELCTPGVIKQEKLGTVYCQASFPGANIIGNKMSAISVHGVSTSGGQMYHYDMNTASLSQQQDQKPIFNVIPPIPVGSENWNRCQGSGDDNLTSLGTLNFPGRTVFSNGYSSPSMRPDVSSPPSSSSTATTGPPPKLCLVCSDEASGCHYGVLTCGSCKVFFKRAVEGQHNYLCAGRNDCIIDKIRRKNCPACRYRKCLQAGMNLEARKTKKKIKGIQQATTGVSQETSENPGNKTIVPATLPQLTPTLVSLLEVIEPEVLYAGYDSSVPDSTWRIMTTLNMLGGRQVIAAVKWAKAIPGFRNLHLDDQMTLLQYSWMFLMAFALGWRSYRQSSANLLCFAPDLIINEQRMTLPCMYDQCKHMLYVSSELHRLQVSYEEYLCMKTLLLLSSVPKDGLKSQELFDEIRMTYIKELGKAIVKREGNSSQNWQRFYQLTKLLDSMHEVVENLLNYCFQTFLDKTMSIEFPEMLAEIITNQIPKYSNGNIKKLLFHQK

As to `CCc1oc2ccccc2c1C(=O)c1cc(Br)c(O)c(Br)c1`, the result in experiment [1] and in experiment [3] was inactive. Further, the Potency entry in [2], in experiment [4], in [5], in experiment [6], in experiment [7] and in [8] was “inactive” throughout. The Potency result in [9] is “inactive”. The Potency in experiment [10] was 15.1 µM (active).

As for `CCN(CCC#N)c1ccc(N=Nc2c(Cl)cc([N+](=O)[O-])cc2Cl)cc1`, the compound was classed as inactive in experiment [1] and in [3]. The Potency entry in [2], in [4], in [5], in [6], in [7] and in experiment [8] was “inactive” each time. The Potency entry in experiment [9] and in [10] was “inactive” throughout.

Consider `CC(NN)c1ccccc1` (stereo unspecified), for which the compound was called inactive in experiment [1] and in experiment [3]. In addition, the Potency entry in experiment [2], in experiment [4], in experiment [5], in [6], in experiment [7] and in experiment [8] was “inactive” in each case. In addition, the Potency entry in [9] and in experiment [10] was “inactive” in each case.

In the case of `CCCCCOC(=O)CCCC`, the result in experiment [1] and in experiment [3] was inactive. Besides, the Potency result in experiment [2], in experiment [4], in experiment [5], in experiment [6], in [7] and in experiment [8] was “inactive” each time. In addition, the Potency entry in [9] and in [10] was “inactive” each time.

For `O=C(Oc1ccccc1)c1ccccc1C(=O)Oc1ccccc1`, the call in [1] and in experiment [3] was inactive. In addition, the Potency result in experiment [2], in experiment [4], in experiment [5], in [6], in experiment [7] and in experiment [8] was “inactive” in each case. Moreover, the Potency result in experiment [9] and in [10] was “inactive” each time.

Consider `CC(C)OC(=O)c1cc2c(OCC(O)CNC(C)(C)C)cccc2[nH]1` (stereo unspecified), for which the call in [1] and in [3] was inactive. For the same compound, the Potency result in [2], in [4], in experiment [5], in experiment [6], in experiment [7] and in experiment [9] was “inactive” each time. For the same compound, the Potency entry in experiment [10] was “inactive”.

With `N/C(=N\N=C\c1ccc(Cl)cc1)N/N=C/c1ccc(Cl)cc1`, the outcome in experiment [1] and in experiment [3] was inactive. For the same compound, the Potency entry in [2], in experiment [4], in experiment [5], in experiment [6], in [7] and in [8] was “inactive” each time. Moreover, the Potency entry in experiment [9] and in experiment [10] was “inactive” throughout.

With `Cc1ccc(O)c(C(C)(C)C)c1`, the outcome in [1] and in [3] was inactive. Moreover, the Potency entry in experiment [2], in [4], in experiment [5], in experiment [6], in [7] and in experiment [8] was “inactive” each time. The Potency result in experiment [10] is “inactive”.

As for `CCOC(=O)O[C@]1(C(=O)OCCl)CC[C@H]2[C@@H]3CCC4=CC(=O)C=C[C@]4(C)[C@H]3[C@@H](O)C[C@@]21C`, the outcome in [1] and in experiment [3] was inactive. The Potency result in experiment [2], in [4], in [5], in experiment [6] and in experiment [7] was “inactive” in each case. In addition, in [9], the Potency is 0.0756 µM (active).

On to `CN1CCN(CCC(=O)N2c3ccccc3Sc3ccc(C(F)(F)F)cc32)CC1`, for which the compound was called inactive in experiment [1] and in [3]. Also, the Potency entry in experiment [2], in [4], in experiment [5], in experiment [6] and in experiment [8] was “inactive” each time.

Consider `CCCCCCCCCOC(=O)c1ccc(O)cc1`, for which the call in [1] and in experiment [3] was inactive. Further, the Potency result in experiment [2], in [4], in [5], in [6] and in [8] was “inactive” each time.

For `CCCCC(CC)COC(=O)c1ccccc1C(=O)O` (stereo unspecified), the outcome in experiment [1] and in [3] was inactive. Besides, the Potency result in experiment [2], in experiment [4], in experiment [5], in [6], in experiment [7] and in experiment [8] was “inactive” each time. Moreover, in experiment [9], the Potency entry is “inactive”. Besides, the Potency in experiment [10] is 39.6 µM (active).

As to `Nc1ccc(N)c2ccccc12`, the result in experiment [1] and in experiment [3] was inactive. For the same compound, the Potency result in experiment [2], in [4], in experiment [5], in experiment [6] and in experiment [8] was “inactive” throughout.

With `Cc1cc2c(cc1C(F)(F)F)N(C(=O)Nc1ccc(Oc3cccnc3C)nc1)CC2`, the call in experiment [1] and in experiment [3] was inactive. Also, the Potency entry in [2], in experiment [4], in [5], in [6], in experiment [7] and in experiment [9] was “inactive” each time. Moreover, the Potency entry in [10] was “inactive”.

On to `C[n+]1ccn(Cc2ccccc2)c1`, for which the compound was classed as inactive in experiment [1] and in experiment [3]. In addition, the Potency result in experiment [2], in experiment [4], in experiment [5], in experiment [6], in experiment [7] and in experiment [8] was “inactive” throughout. Besides, the Potency entry in [9] and in experiment [10] was “inactive” each time.

The record behind these values is PubChem BioAssay (Tox21).
